Compound activity as filed in PubChem.
VACV mCherry inh – inhibitors of vaccinia virus infection (mCherry reporter signal) | Vaccinia virus mCherry reporter infection, fluorescence | Potency, µM (series often up to 36.5 µM), for the others: top-dose activity change, negative = inhibition, usual class: inhibitors | actives 0.63% (n = 310,000); calls by dose curve; tested in A549 cells; note: nearly all actives have a fitted effect of over 35% in size
HCV inh – blocks hepatitis C virus. actives 3.4% (n = 340,000). Huh7.5.1 HCVcc-Cre infection, luciferase reporter, 44 h. Potency, µM (titrated, usually from 41.8 µM), inactives show at the highest dose activity change, negative = inhibition, most hits filed as inhibitors; active = well fitted inhibition curve with a large enough effect; inconclusive = small, poorly fitted or top-dose-only effect, or another doubt; inactive = no such curve, though single readings can be large or run the other way
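Reporter virus HCVcc-Cre (~0.5 moi) infects cells exposed to compound; seeding density 1,000 cells/well with 4 h settling beforehand. Luminescence, 15 sec read, taken 44 h post-infection following a 15 min RT substrate incubation.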
Vaccinia Venus – inhibitors of vaccinia virus (Venus reporter) | Vaccinia virus Venus reporter expression, fluorescence | Potency, µM (titrated, usually from 36.5 µM), inactives show at the top dose activity change, negative = inhibition, usual class: inhibitors | actives 0.46% (n = 330,000) | AID 720580; calls by dose curve; tested in A549 cells; note: nearly all actives have a fitted effect of over 30% in size
* hit, by the source's call; i = inactive; ? = inconclusive; nt = no result given; ! = not confirmed by another sample; [ ] = dose if it differs, or a comment. Hits are enriched below; roughly 3.3% of the tested compounds scored in any of these assays. % is set by controls: 0 for no effect and ±100 for the full control effect; potency is the fitted concentration of half-maximal effect.

SMILES	VACV mCherry inh	HCV inh	Vaccinia Venus
Fc1ccccc1-c1nc(NC2CCCC2)c2ccccc2n1	-5.6%	?	-18.0%
COc1ccc(-c2nn(-c3ccccc3)cc2/C=N/NC(N)=S)cc1OC	?	11.2µM*	?
CCCCn1c(CN(C)Cc2ccccc2)nc2c1c(=O)n(C)c(=O)n2C	nt	11.2µM*	nt
Cc1cccc(-c2nc3c(cnn3-c3ccccc3)c(=O)n2-c2ccc(Cl)cc2)c1	-18.2%	nt	-5.7%
N#Cc1nc(COc2ccc(-c3ccccc3)cc2)oc1N1CCC(C(N)=O)CC1	i	nt	-14.1%
COc1ccc(C(=O)NC(=S)Nc2ccc(CN3CCOCC3)cc2)cc1	-18.0%	-10.1%	-29.7%
COc1ccc([C@H]2CC(=O)C=C(c3ccc(Oc4ccccc4)cc3)C2)cc1OC	?	5.62µM*	?
O=C(NC1CC1)c1ccc2c(c1)N(Cc1ccc(Cl)cc1)CCS2	nt	22.4µM*	nt
Cc1ccccc1C(C(=O)NC1CCCCC1)N(C(=O)CNC(=O)c1ccco1)c1cccnc1 (stereo not given)	-7.0%	0.3%	-8.8%
Cc1c(Cl)cccc1NC(=S)NCCc1ccc(Cl)cc1	-11.5%	10µM*	-27.9%
COc1cc(CNCc2cc3cc(C)ccc3nc2-c2ccc(F)cc2)cc(OC)c1OC	-5.3%	nt	1.9%
CC(=O)c1ccccc1NC(=O)CSc1nc2ccccc2c(=O)n1CCCN1CCOCC1	-11.2%	-12.3%	-5.3%
COc1cc(CN2CCC3(CC2)CC3C(=O)Nc2ccc3sc(C)nc3c2)ccc1F (stereo not given)	-1.1%	nt	-0.8%
CCCc1ccc(S(=O)(=O)N2CCC(c3nnnn3-c3ccc(OC)cc3)CC2)cc1	-8.7%	nt	-9.9%
CC(C)(Oc1ccc(Cl)cc1)C(=O)N(Cc1ccccc1)c1ccccn1	-13.3%	1.3%	-5.4%
CCCOc1ccccc1C1CC(=O)Nc2cc3c(cc21)OCCO3 (stereo not given)	?	2.51µM*	?
Cn1c(-c2ccc(C#N)cc2)c(C#Cc2ccccc2)c2ccccc21	i	22.4µM*	-7.8%
CCc1nnc(NC(=O)CSc2nnc3c(n2)[nH]c2ccccc23)s1	1.0%	-5.9%	-18.9%
Cc1ccc(O)c(C(=O)CC(=O)c2ccccc2Cl)c1	-11.8%	5.01µM*	-17.6%
COC(=O)C1C(=O)C(C(=O)c2ccccc2)C(=O)CC1(C)C (stereo not given)	nt	2.3%	nt
N=C(N)SCc1cn(-c2ccccc2)nc1-c1ccc(Br)cc1	11.2µM*	?	?
C=CC(=O)Nc1cccc(Oc2ccnc(Nc3ccc(N4CCN(C)CC4)cc3)n2)c1	?	-21.4%	3.55µM*
Nc1nc(CSc2n[nH]c(-c3ccccc3)n2)nc(Nc2ccccc2)n1	?	3.16µM*	-27.8%
CC1CCC(C(C)C)C(OC(=O)Cn2c(-c3ccc(Cl)cc3)[n+](C)c3ccccc32)C1 (stereo not given)	2.2%[7.34 µM]	?	10.7%[7.34 µM]
CCOC(=O)c1c(NC(=O)CSc2nnc3c(n2)[nH]c2ccccc23)sc2c1CCN(C)C2	-14.5%	7.08µM*	-8.5%
SMILES	VACV mCherry inh	HCV inh	Vaccinia Venus
COc1cc(CC(=O)Nc2cccc(S(=O)(=O)N(C)c3ccccc3)c2)cc(OC)c1OC	nt	10µM*	nt
Cc1ccccc1C(=O)Nc1sc2c(c1C(=O)N1CCCCC1)CCC(C)C2 (stereo not given)	-14.9%	nt	-5.5%
COCCNC(=O)c1cccc(Nc2nc(-c3ccccc3)c3cc(Cl)ccc3n2)c1	nt	10µM*	nt
O=C(Nc1ccc2oc(-c3ccccc3)nc2c1)c1cccs1	-22.5%	?	-24.6%
CCOc1ccc(NC(=O)C2CCN(S(=O)(=O)c3ccc4c(c3)C(C)(C)C(=O)N4C)CC2)cc1	36.3%	18.4%	-12.3%
Cc1ccccc1NS(=O)(=O)c1cc(C(=O)Nc2cccc([N+](=O)[O-])c2)ccc1C	?	?	11.2µM*
Cc1cc(NC(=O)c2c(F)cccc2Cl)n(-c2nc3ccccc3[nH]2)n1	-21.6%[1.46 µM]	14.1µM*	?
CCSc1ccc([C@@H]2[C@H]3C(=O)N(CC)C(=O)[C@H]3[C@]3(C(=O)OC)CCCCN23)cc1	-4.8%	4.3%	-10.2%
COCCCN(Cc1ccco1)C(=O)c1cc2c(s1)-c1ccc(Cl)cc1S(=O)(=O)C2	-11.9%	-11.3%	-5.9%
CN1C(C(=O)c2ccccc2)=C(N)c2ccccc2S1(=O)=O	-4.1%	3.8%	-11.3%
COc1cc(/C=C2\SC(=Nc3ccc(O)cc3)NC2=O)cc(OC)c1OC	-6.0%	3.98µM*	-10.0%
Cc1cc(NC(=O)c2c(F)cccc2F)n(-c2nc3ccccc3[nH]2)n1	nt	35.5µM*	nt
C=CCn1c(SCC(=O)Nc2cccc3ccccc23)nnc1-c1cnccn1	nt	-11.3%	nt
Cn1cnnc1Sc1ccc(CN2CCOc3ccc(C4=Cc5ccccc5C4)cc3C2)o1	-3.9%	nt	-13.8%
COc1ccc(C2=NN(C(=O)c3cccs3)C(c3ccc(OC)cc3)C2)cc1 (stereo not given)	?	?	-16.3%
COCCN(C(=O)c1cc2c(s1)CCC2)c1c(N)n(CC(C)C)c(=O)[nH]c1=O	-9.6%	0.6%	-2.7%
CC(=O)NC(c1ccc(C(C)C)cc1)c1ccc2cccnc2c1O (stereo not given)	?	8.91µM*	?
O=C(NCCc1ccccc1)c1nccc2ccccc12	i	-22.1%	-14.9%
COC(=O)C1=C(c2ccc(OC(F)(F)F)cc2)C[C@@H]2CC[C@H]1N2C(=O)N1CCC(C)CC1	-25.5%	?	?
O=C(CSc1oc(-c2ccco2)nc1S(=O)(=O)c1ccc(Br)cc1)c1ccc(Cl)cc1	-12.5%	nt	-16.8%
CC1=CC(O)C(O)C2(C)C1CC1OC(=O)CC3C(C)C(O)C(=O)C2C13CO (stereo not given)	8.91µM*	?	6.31µM*
CCc1cccc2c(C(=O)CN3C(=O)NC4(CCCCCC4)C3=O)c[nH]c12	-12.2%	2.51µM*	?
O=C(C[C@@H]1C/C=C\C[C@@H](NC(=O)OCC2c3ccccc3-c3ccccc32)C(=O)OC[C@@H](Cc2ccccc2)NC1=O)NCCO	i	2µM*	-18.3%
Cc1cc(SCC#N)n2nc(C)c(-c3ccc(Cl)cc3)c2n1	-28.4%	?	-21.4%
Cc1cc(C)cc(NC(=O)Nc2ccc(-n3ccc(C(F)(F)F)n3)cc2)c1	-4.6%	?	?
SMILES	VACV mCherry inh	HCV inh	Vaccinia Venus
COc1ccc([C@H]2CC(=O)C=C(c3ccccc3)C2)cc1OC	-28.0%	?	-23.9%
CSCC[C@H](N)C(=O)NCC1CCC(C(=O)Nc2ccc3c(c2)OCO3)CC1 (stereo not given in full)	-3.7%	?	0.7%
CCOC(=O)c1n[nH]c2ccccc12	-2.2%	15.1%	-1.0%
O=C(O)C1C2CCC(O2)C1C(=O)Nc1cccc(Cl)c1 (stereo not given)	-3.6%	8.0%	-13.8%
Cc1ccc2[nH]c(C(=O)NCc3nc(-c4cccc(NC(=O)c5cc(C)oc5C)c4)oc3C)cc2c1	-16.2%	nt	-11.3%
COc1ccc(S(=O)(=O)Nc2ccc3cn[nH]c3c2)cc1C	-15.7%	-19.9%	-13.7%
Cc1ccc(S(=O)(=O)N2CCN(c3nc(-c4cccs4)nc4ccccc34)CC2)c(C)c1	-11.9%	nt	-5.2%
CCOc1ccc(CCNC(=O)c2nn(C)c3c2CS(=O)(=O)c2ccccc2-3)cc1OCC	-17.9%	6.31µM*	-13.8%
Cc1ccc(CNc2ncnc3c2nc2n3CCCC2)cc1	-5.1%	nt	-14.5%
Cc1ccc(OCC(=O)Nc2ccc(S(=O)(=O)N3CCCC3)cc2)cc1	i	-5.1%	-10.7%
COc1cccc(-c2nn(C)c3sc(C(=O)NCc4ccco4)cc23)c1	-14.3%	7.08µM*	?
O=C(COC(=O)c1ccccc1C(=O)OCC(=O)NCCc1c[nH]c2ccccc12)NCCc1c[nH]c2ccccc12	-18.2%	?	?
COc1ccc(OC)c2sc(N(Cc3cccnc3)C(=O)c3ccc(C(C)=O)cc3)nc12	-23.7%	nt	-12.4%
